# Assay results published in PubChem BioAssay (NCI).
# Values joined by “and” are separate entries in the source; they are usually repeats but may differ in a detail not shown here. Identical values can stand only once. The panel holds about 83,000 compounds, 20% with a hit somewhere; the sample as a whole holds those more often.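 Single-dose data. Exposure time 48 hours. Values below 10 considered active.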 Active and inactive are the calls of the source. Where a SMILES comes first, the peptide text is derived from it.
# System: MOLT-4 leukemia
# Assay: NCI-60 one-dose screen, 48 h (100 = growth as untreated, 0 = no growth, -100 = all killed)
# Details: 10 µM unless noted
# Description: Growth inhibition of the MOLT-4 human tumor cell line is measured as a screen for anti-cancer activity. Cells are grown in 96 well plates and exposed to the test compound for 48 hours. Compounds are tested at a single concentration, which is 10^-5 M for most compounds. The reported endpoint is percent growth (GI% or GIPRCNT), where numbers from 0 - 100% represent growth inhibition, and numbers from -100% - 0 represent cell death. For example, a value of 40 represents 60% growth inhibition. A value of 0 means no net growth occurred over the course of the experiment. A value of -40 indicates 40% of cells at the beginning of the experiment died by the end of the experiment. A value of -100 means all cells are dead at the end of the experiment.
# NCI-60 Human Tumor Cell Lines Screen was performed using the standard one-dose NCI protocol, which is described in more detail at https://dtp.cancer.gov/discovery_development/nci-60/default.htm.
# Compounds with GIPRCNT values below 10 were considered active. Activity score was based on GIPRCNT using the following formula: […]
# Score is 0 for GIPRCNT values of 100 or above, 50 for GIPRCNT values of 0, and 100 for GIPRCNT values of -100.
row,SMILES,growth
1,CC(C)(O)C(=O)O,108% (inactive)
2,Cc1cc(-c2cc(C)c(O)c(C)c2)cc(C)c1O,74.9% (inactive)
3,c1ccc(-c2nc3ccccc3s2)cc1,103% (inactive)
4,CC(C)C(C)(C)c1ccc(O)cc1,106% (inactive)
5,c1ccc(CNCCNCc2ccccc2)cc1,105% (inactive)
6,OCC1OC(O)C(O)C(O)C1O (stereo not given),96.6% (inactive)
7,O=[N+]([O-])c1cccc(SSc2cccc([N+](=O)[O-])c2)c1,82.1% (inactive)
8,Brc1ccc(SSc2ccc(Br)cc2)cc1,4.43% (active)
9,CCOC(=O)c1c(C)cc(=O)oc1C,101% (inactive)
10,Cc1ccc(S(=O)(=O)c2ccccc2)cc1,32.5% (inactive)
11,COc1ccc(C(=O)CC(c2ccccc2)C(C#N)c2ccccc2)cc1 (stereo not given),76.4% (inactive)
12,COc1ccc(Nc2ccc3ccccc3c2)cc1,71.5% (inactive)
13,NC(Cc1ccccc1)C(=O)NC(Cc1ccccc1)C(=O)O (stereo not drawn) (H-Phe-Phe-OH; configuration not given here),100% (inactive) and 101% (inactive)
14,NN1CCOC(c2ccccc2)C1 (stereo not given),76.1% (inactive)
15,O=C(Cc1ccccc1)c1ccc(O)c(Cl)c1,22.6% (inactive)
16,CC(C)NC(=O)N/C=C(\C#N)C(N)=O,106% (inactive)
17,C/C(=C\c1ccccc1)c1ccccn1,73.3% (inactive)
18,CC1CCC2(C(=O)O)CCC3(C)C(=CCC4C5(C)CCC(O)C(C)(C)C5CCC43C)C2C1C (stereo not given),-11.8% (active) and 84.5% (inactive)
19,CC1CCC2(OC1)OC1CC3C4CC=C5CC(O)CCC5(C)C4CCC3(C)C1C2C (stereo not given),102% (inactive)
20,Cn1cnc([N+](=O)[O-])c1Sc1ncn[nH]1,121% (inactive)

row,SMILES,growth
1,COc1ccc2cc1Oc1ccc(cc1)C[C@H]1c3cc(c(OC)cc3CCN1C)Oc1c(OC)c(OC)cc3c1[C@H](C2)N(C)CC3,28.2% (inactive)
2,OC1COC(OCc2ccccc2)C(O)C1O (stereo not given),98.9% (inactive)
3,O=C1c2c(O)ccc(O)c2C(=O)c2c(NCCNCCO)ccc(NCCNCCO)c21,2.98% (active) and -18.1% (active)
4,CC[C@H](CC[C@@H](C)[C@H]1CC[C@H]2[C@@H]3CC=C4C[C@@H](O)CC[C@]4(C)[C@H]3CC[C@]12C)C(C)C,108% (inactive) and 103% (inactive)
5,CN(C)c1ccc(/C=C\C(=O)c2ccccc2)cc1,74.5% (inactive) and 85.3% (inactive) and 72.2% (inactive)
6,O=C(CO)C(O)C(O)C(O)C(O)CO (stereo not given),106% (inactive) and 95.8% (inactive)
7,Nc1nc(N)c2[nH]cnc2n1,92.6% (inactive)
8,O=c1[nH]cnc2c1ncn2C1OC(CO)C(O)C1O (stereo not given),93% (inactive) and 76% (inactive) and 105% (inactive)
9,CN(C)CC1CCCCCC(CN(C)C)C1=O (stereo not given),20.7% (inactive)
10,CC(=O)NCC(=O)c1ccc([N+](=O)[O-])cc1,98.4% (inactive)
11,O=C(O)CCCl,109% (inactive)
12,CCCCCCCCCCNC(=O)CI,-28.9% (active)
13,CC(C)NCC(O)c1ccc(O)c(O)c1 (stereo not given),98.5% (inactive) and 95.2% (inactive) and 98.8% (inactive)
14,CC1CCC(C(C)C)C(NNC(N)=O)C1 (stereo not given),113% (inactive)
15,COc1ccc(N/C=C/C2=[N+](C)c3ccccc3C2(C)C)c(OC)c1,104% (inactive)
16,OCCN1CCCCCCC1,106% (inactive)
17,ClCCOCCOc1ccc(C2CCCCC2)cc1,120% (inactive)
18,Fc1ccc([I+]c2ccc(F)cc2)cc1,54.8% (inactive)
19,O=c1n(CC2CO2)c(=O)n(CC2CO2)c(=O)n1CC1CO1 (stereo not given),19.2% (inactive)
20,O=CN1CCCCC1,121% (inactive)
